Laboratory results from PubChem BioAssay (EPA / NIEHS).
Some structures have more than one record in an assay (separate samples or runs), and their calls can disagree. Calls of active or inactive are those of the source. The calls were made as follows: active = hit-call score of the fitted dose curve at least 0.9, where 1 is the maximum; inactive = score below 0.9.

assay: ATG_GATA_CIS: Attagene CIS-FACTORIAL HepG2 Assay for human GATA Binding Protein (AID 2282944); conditions: HepG2 GATA cis-element reporter, Attagene multiplex mRNA; actives raise or lower the signal
Description: ATG_CIS is a cell-based, multiplexed-readout assay that uses HepG2, a human liver cell line, with measurements taken at 24 hours after chemical dosing in a 24-well plate.ATG_GATA_CIS is one of 52 assay component(s) measured or calculated from the ATG_CIS assay. It is designed to make measurements of mRNA induction, a form of inducible reporter, as detected with fluorescence intensity signals by Reverse transcription polymerase chain reaction (RT-PCR) and Capillary electrophoresis technology.Data from the assay component ATG_GATA_CIS was analyzed into 1 assay endpoint. This assay endpoint, ATG_GATA_CIS, was analyzed with bidirectional fitting relative to DMSO as the negative control and baseline of activity. Using a type of inducible reporter, measures of mRNA for gain or loss-of-signal activity can be used to understand the reporter gene at the transcription factor-level as they relate to the gene GATA1. Furthermore, this assay endpoint can be referred to as a primary readout, because this assay has produced multiple assay endpoints where this one serves a reporter gene function. To generalize the intended target to other relatable targets, this assay endpoint is annotated to the dna binding intended target family, where the subfamily is GATA proteins.
Human liver HepG2 cells are transiently transfected with multiple reporter transcription units (MRTUs) in 6-well plates using FuGene 6 reagent (Roche; 3 ml FuGene/1 mg DNA). The MRTU constructs are regulated by a cis-regulating element (promoter). […] A major difference between the CIS and TRANS system is that in CIS activities of endogenous TFs are measured, whereas the TRANS assay evaluates changes in activities of exogenous, chimeric NR-Gal4 proteins. […] At the end of 24 hour incubation, total RNA was isolated using TriZol reagent (Invitrogen). The isolated RNA is then reverse-transcribed using oligo(dT) primer and Mo-MLV reverse transcriptase (Invitrogen) with DNAse I (Ambion) treatment for 30 min. The one-tenth of the produced cDNA was amplified by PCR using Taq DNA polymerase (Invitrogen) and two reporter sequence-specific primers. The PCR products were fluorescently labeled by primer extension with 6-arboxyfluorescein (6-FAM) 5'-labeled reporter sequence-specific primer (2 min at 95 C, 20 s at 68 C and 10 min at 72 C) and these products were digested with 5U of HpaI (New England Biolabs) for 2h at 37 C. The fragments were purified using Qiaquick PCR columns (Qiagen), analyzed on an ABI 3130xL genetic analyzer (Applied Biosystems) with peak positions identified by using a set of X-rhodamine (ROX)-labeled MapMarker1000 molecular weight standards (BioVentures). The raw capillary electrophoresis data was processed using Attagraph software (Attagene).

Compound	outcome	AC50
CCCCS(=O)(=O)Cl	inactive	
O=C(CBr)c1ccc(O)cc1	inactive	
CC[N+](CC)(CC)CC	inactive	
O=C(O)C1(c2ccc3c(c2)OC[C@H](Cc2ccc(-c4ccccc4)cc2)[C@H]3O)CCCC1	inactive	
CC(C)[N+](=O)[O-]	inactive	
Cc1cc(C(C)(C)c2ccc(O)c(C)c2)ccc1O		91.3 µM (active)
CC(C)C(C)(N)C#N (stereo not given)	inactive	
O=C/C(Cl)=C(/Cl)C(=O)O	inactive	
CCOc1ccc(N)cc1	inactive	
CC(C=O)Cc1ccc2c(c1)OCO2 (stereo not given)	inactive	
CCCCOC(C)=O	inactive	154 µM (active)
O=S1(=O)OC(c2cc(Br)c(O)c(Br)c2)(c2cc(Br)c(O)c(Br)c2)c2ccccc21	inactive	
CCC[CH2][Sn]([CH2]CCC)([CH2]CCC)[CH2]CCC	inactive	
CCOC(=O)CC(=O)CCl	inactive	
C=C(C)C(=O)OCCCCOC(=O)C(=C)C	inactive	
COc1nn(C(=O)NS(=O)(=O)c2ccccc2OC(F)(F)F)c(=O)n1C	inactive	
Cc1cc(SCc2sc(-c3ccc(C(F)(F)F)c(F)c3)nc2C)ccc1OCC(=O)O	inactive	
CCCCCCCCCCCCCCC(Br)C(=O)O (stereo not given)	inactive	
Clc1cc(C(Cl)(Cl)Cl)cnc1Cl	inactive	
O=C1c2ccccc2C(=O)C1C(=O)C(c1ccccc1)c1ccc(Cl)cc1 (stereo not given)	inactive	

Compound	outcome	AC50
BrCC(Br)c1ccccc1 (stereo not given)	inactive	
CS(=O)(=O)c1ccc(C(=O)C2C(=O)CCCC2=O)c(Cl)c1COCC(F)(F)F	inactive	
Oc1c(Cl)cc(Cl)cc1Cl	inactive	
c1cc[c]([Sb]([c]2ccccc2)[c]2ccccc2)cc1	inactive	
Clc1cccc(Cl)c1	inactive	
O=C(Nc1ccc(Br)cc1)c1cc(Br)cc(Br)c1O	inactive	
O=[N+]([O-])c1c2ccccc2cc2ccccc12	inactive	
CC(C)=CC1C(C(=O)OCc2cccc(Oc3ccccc3)c2)C1(C)C (stereo not given)	inactive	
OCC(c1ccc(Cl)cc1)c1ccc(Cl)cc1		52.8 µM (active)
C=CCCl	inactive	
O=NN1CCCCCC1	inactive	
C=C(C)C(=O)OCC(CC)CCCC (stereo not given)	inactive	
Nc1cccnc1	inactive	
N#Cc1ccncc1	inactive	
C=CC(=O)[O][Sn]([CH2]CCC)([CH2]CCC)[CH2]CCC		0.536 µM (active)
CC(c1ccc(O)cc1)c1ccc(O)cc1	inactive	
CCCSP(=S)(OCC)Oc1ccc(SC)cc1 (stereo not given)	inactive	
NC(=O)CCl	inactive	
C=C(C)[C@@H]1CC=C(C=O)CC1	inactive	
